# Screening data: PubChem BioAssay, National Center for Advancing Translational Sciences (NCATS)
# Sampled rows, rich in hits. Any-hit rate of the full collection: about 3.1%.
# Tau fibril FP – tau fibrillization inhibition (FP) | AID 1468 | Potency, µM (doses to about 57.7 µM), for inactives: at the top dose activity, negative = inhibition, actives largely listed as inhibitors | K18 P301L tau heparin fibrillization, Alexa594 FP, 6 h | 280,000 compounds, 0.39% hits | P10636; further: nearly all actives have a fitted effect of over 55% in size
# Target sequence (P10636 561-689 P618L limits assumed): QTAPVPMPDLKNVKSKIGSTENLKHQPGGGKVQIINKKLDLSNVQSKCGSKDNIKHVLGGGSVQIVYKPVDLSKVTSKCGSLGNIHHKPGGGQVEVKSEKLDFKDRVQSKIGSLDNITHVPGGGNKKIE
#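 Heparin (20 uM) drove fibril formation of recombinant tau K18 P301L, 15 uM unlabeled with 0.24 uM Alexa 594 label, for 6 hr at 37 C in 100 mM sodium acetate pH 7. Fluorescence polarization (555/632 nm) read 1 hr after 30 uM ThT.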
# Tau fibril ThT – blocks human tau fibril formation measured by thioflavin T | P10636 | recombinant tau K18 P301L, heparin-induced fibrillization, ThT fluorescence | Potency, µM (doses to about 57.4 µM), without a hit: top-dose activity, negative = inhibition, most hits filed as inhibitors | 270,000 compounds, 2.1% hits; further: nearly all actives have a fitted effect of over 55% in size
#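 Heparin-induced fibrillization of the P301L-mutant K18 repeat-domain fragment of human tau was followed by ThT binding in quantitative high-throughput format.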
# Tau fluor counter – counter-screen for tau fibril formation inhibitors; Potency, µM (highest dose often 57.7 µM), for inactives: at the top dose activity change, negative = decrease; 280,000 compounds, 0.93% hits; tau K18 P301L Alexa594 fluorescence, heparin fibrillization; further: nearly all actives have a fitted effect of over 55% in size
#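 Human tau K18 P301L (15 uM unlabeled, 0.24 uM Alexa 594-labeled) in 100 mM sodium acetate pH 7 with 20 uM heparin, 6 hr at 37 C. ThT 30 uM added, 1 hr ambient; Alexa 594 FP and total fluorescence read at 555/632 nm.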
# TRb SRC2 PPI – disrupts binding of human TR beta to SRC2; TRbeta-SRC2 peptide binding, fluorescence polarization; receptor liganded with 1 µM T3; Potency, µM (titrated, usually from 106 µM), inactives show top-dose activity change, negative = inhibition, actives largely listed as inhibitors; 280,000 compounds, 0.065% hits; AID 1469;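 further: plate controls were bound peptide for no effect and peptide without receptor for full effect; nearly all actives have a fitted effect of over 50% in size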
#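 Fluorescence polarization of 20 nM Texas Red SRC2 peptide with 0.6 uM human TRb ligand-binding domain, in Tris buffer with 1uM T3 and 5% DMSO. Incubated 5 hr ambient; normalized to unbound and bound controls.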
# TexasRed fluor – counter-screen for TRb-SRC2 inhibitors: fluorescence interference | TRb/SRC2 Texas Red total fluorescence interference | Potency, µM (doses to about 106 µM), for the others: at the top dose fluorescence change, negative = quenching | 280,000 compounds, 0.29% hits; active means well fitted curve in either direction with a large enough effect; inconclusive means small, poorly fitted or top-dose-only effect
#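 Human TRb ligand-binding domain at 0.6 uM with 20 nM Texas Red SRC2 peptide in Tris buffer containing 1 uM T3 and 5% DMSO, incubated with compound 5 h at ambient temperature. Total fluorescence (555/632 nm) calculated as parallel + 2 × perpendicular.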
# Starred values were filed as active, the others as inactive; ? = inconclusive; . = no result shown; [ ] = remark or other dose. Unless noted, the call rests on the fitted dose curve; in most records, active means well fitted curve in the direction sought with a large enough effect; inconclusive means small, poorly fitted or top-dose-only effect, or another doubt; inactive means no such curve, though single readings can be large; an effect the other way counts as inactive or inconclusive. Unless noted, on the % scale 0 is the no-effect control and ±100 the full control effect; potency means the concentration at half of the fitted maximal effect.
SMILES,Tau fibril FP,Tau fibril ThT,Tau fluor counter,TRb SRC2 PPI,TexasRed fluor
C/C=C/C/C=C\CCCCCCCCOC(C)=O,.,.,.,-1%[201 µM],1%[201 µM]
CCSc1ncc(Cl)c(C(=O)Nc2sc3c(c2C(=O)NCCCOC)CCCC3)n1,-9%,-17%,-16%,-15%,9%
CCOC(=O)CSc1nc2cc(OCC)ccc2cc1C#N,0%,16µM*,-23%,0%,-4%
CC(=O)Nc1ccc(C(=O)N/N=C/c2ccc(F)cc2)cc1,-4%,-7%,2%,3%,-2%
N#CCCN/N=C(/Cc1nc2ccccc2[nH]1)c1cccc(Cl)c1,8%,?,?,-4%,3%
CCCC(=O)Nc1ccc(C(=O)N/N=C/c2ccc([N+](=O)[O-])o2)cc1,-5%,8.9µM*,-21%,1%,?
CCn1c(P(C)(=O)O)nc2cc(NC(=O)c3ccccc3Cl)ccc21,7%,-6%,3%,-8%,1%
O=C1C(c2c(O)[nH]c3ccccc23)=Nc2ccccc21,-3%,?,?,2%,0%
COc1ccc(-c2cc(-c3c(O)c(OC)c4occc4c3OC)[nH]n2)cc1OC,11%,11µM*,14µM*[quencher],-11%,-10%
Cc1oc(-c2ccccc2F)nc1CSCC(=O)NCCc1ccccc1,3%,?,-18%,-28%,0.13µM*[quencher]
CN/N=C(\Cc1nc2ccccc2[nH]1)c1ccc([N+](=O)[O-])cc1,6%,13µM*,?,-5%,-2%
O=C(O)c1sccc1S(=O)(=O)Nc1ccc(Cl)cc1,6%,-6%,-11%,-5%,-15%
COc1ccccc1Nc1nc(-c2sc(NC(=O)c3ccccc3)nc2C)cs1,7%,?,?,-15%,5%
COc1ccc(/C=C/C(=O)NC(=S)Nc2cc([N+](=O)[O-])ccc2O)cc1OC,?,1.6µM*,-14%,10%,-14%
CN(C)c1ccc(NC(=O)c2sc(SCC(=O)Nc3ccc(Br)cc3)nc2N)cc1,13%,?,-15%,6%,0%
CCOC(=O)c1ccc(NC(=O)c2c(NC(=O)CCC(=O)O)sc3c2CCCCC3)cc1,-15%,?,-2%,0%[53 µM],0%[53 µM]
Cc1cc(C)c(N)c(C(=O)O)c1,2%,-1%,8%,5%,0%
CCCCOc1ccc(CNC(=O)c2cc3n(n2)CCCN(Cc2ccc(C)cc2)C3=O)cc1,-6%,-8%,-5%,5%,-2%
COc1ccc(NC(C)(C)c2nnnn2-c2c(C)cccc2C)cc1,14%,-4%,-7%,1%,-1%
CCN(CC)S(=O)(=O)c1nnc(NC(=O)COc2cccc(C)c2)s1,8%,?,4%,-10%,3.2µM*[quencher]
COc1ccc(Br)cc1/C=N/Nc1cccc(C(=O)O)c1,0%,?,-25%,7%,-6%
Cc1ccc(Cl)cc1N1CCN(C(=O)CCC(=O)Nc2ccc3nc(N4CCC(C)CC4)cc(C)c3c2)CC1,5%,?,?,-1%,7%
Cc1cc(NC(=O)Nc2ccc(N(C)C)cc2)c2cc(F)cc(F)c2n1,-6%,?,7.9µM*[quencher],-10%,-14%
Cc1ccc(C(=O)NC2=NC(c3ccc(C)cc3)CC(=O)N2)cc1 (stereo unspecified),-3%,5%,7%,-24%,251µM*[quencher]
CCCCN(CCCC)S(=O)(=O)c1ccc(NC(=O)c2cccs2)cc1,14µM*,-4%,?,8%,1%
O=C(Nc1ccc(Cl)cc1)c1cnn2c1NC(c1ccccc1)=CC2c1ccccc1 (stereo unspecified),?,?,10µM*[quencher],0%,4%
CCCNC(=O)OC[C@@H]1O[C@H](CCO/N=C\C[C@H]2C=C[C@H](OC(C)=O)[C@@H](COC(C)=O)O2)C=C[C@@H]1Oc1ccc(OC)cc1,-1%[11.6 µM],-12%[11.5 µM],-12%[11.6 µM],0%[11.2 µM],0%[11.2 µM]
